Results on 20 compounds are retold here after PubChem BioAssay.

The nature of experiment [1]: antimalarial activity against Dd2 strain (AID 2302;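 active = growth inhibition above 50% at the single 2 µM test dose, taken to imply half-maximal potency below 2 µM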;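 also: 0% = DMSO untreated growth and 100% = chloroquine plus artemisinin killed control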). Conditions: P. falciparum Dd2 in RBCs, LDH growth readout, 72 h; at 2 µM; active compounds read high.
Experiment [2] in a line: HepG2 cytotoxicity, primary screen, cytotoxicity control for P. falciparum antimalarial project, cell-based, ATP luminescence (AID 2303;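 active = inhibition above 50%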;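 also: 0% = DMSO wells and 100% = digitonin-killed cells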). The conditions noted are these: HepG2 viability, 24-48 h, at 10 µM, active compounds read high.
For experiment [3], the target named is L-lactate dehydrogenase (Plasmodium falciparum (isolate CDC / Honduras)) (UniProt Q27743). As to the kind of experiment: PfLDH activity inhibition – cell lysate, 3D7 strain, counter-screen for P. falciparum growth inhibition project (AID 2304).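 Also: 0% = vehicle and 100% = reference inhibitor.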 The conditions noted are these: P. falciparum 3D7 crude extract, LDH APAD/NBT absorbance; at 2 µM; active compounds read high. Background: Counterscreens check selectivity or assay interference.
Sequence of L-lactate dehydrogenase (Plasmodium falciparum (isolate CDC / Honduras)) (Q27743 whole entry, looked up): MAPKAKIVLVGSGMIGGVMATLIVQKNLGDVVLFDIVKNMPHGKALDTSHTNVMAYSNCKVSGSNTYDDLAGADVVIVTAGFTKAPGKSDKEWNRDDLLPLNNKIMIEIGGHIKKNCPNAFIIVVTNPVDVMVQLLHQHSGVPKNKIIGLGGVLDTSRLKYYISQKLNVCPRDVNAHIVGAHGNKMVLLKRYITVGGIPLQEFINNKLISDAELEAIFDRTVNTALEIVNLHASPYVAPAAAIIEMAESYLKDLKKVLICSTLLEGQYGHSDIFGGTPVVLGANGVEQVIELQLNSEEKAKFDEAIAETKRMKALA

A short description of experiment [4]: inhibition of 3D7 malaria parasite growth – strain 3D7 (AID 2306).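 Also: 0% = DMSO wells and 100% = chloroquine plus artemisinin control wells.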 The conditions noted are these: P. falciparum 3D7 erythrocytic growth, LDH absorbance, 72 h; at 2 µM; active compounds read high.
Experiment [5] has as its target Calcium-dependent protein kinase 1 (Plasmodium falciparum (isolate 3D7)) (UniProt P62344). Kind of experiment: PfCDPK1 kinase inhibitors, biochemical, TCAMS library (AID 1159585; cut-off not given, nearly all actives have IC50 up to about 0.98 µM;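 also: inhibitors leave more ATP so luminescence rises with inhibition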). Conditions: recombinant PfCDPK1, Kinase-Glo ATP depletion luminescence. Background: In Kinase-Glo more light means more ATP remaining.
Experiment [6] has as its target Plasmodium falciparum protein kinase 6 (PK6, PF3D7_1337100) (UniProt Q8IDW1). As to the kind of experiment: PfPK6 kinase inhibitors, biochemical, TCAMS library (AID 1159586). Conditions: recombinant PfPK6, Kinase-Glo ATP depletion luminescence.
Experiment [7] deals with Protein kinase 7 (PK7), Plasmodium falciparum 3D7 (PF3D7_0213400) (UniProt Q7YTF7). Kind of experiment: inhibition of Plasmodium PK7 catalytic activity – biochemical, TCAMS antimalarial set, Kinase-Glo luminescence (AID 1159587). The conditions noted are these: recombinant PfPK7, Kinase-Glo ATP depletion luminescence.
Sequence of Protein kinase 7 (PK7), Plasmodium falciparum 3D7 (PF3D7_0213400) (Q7YTF7 1-343): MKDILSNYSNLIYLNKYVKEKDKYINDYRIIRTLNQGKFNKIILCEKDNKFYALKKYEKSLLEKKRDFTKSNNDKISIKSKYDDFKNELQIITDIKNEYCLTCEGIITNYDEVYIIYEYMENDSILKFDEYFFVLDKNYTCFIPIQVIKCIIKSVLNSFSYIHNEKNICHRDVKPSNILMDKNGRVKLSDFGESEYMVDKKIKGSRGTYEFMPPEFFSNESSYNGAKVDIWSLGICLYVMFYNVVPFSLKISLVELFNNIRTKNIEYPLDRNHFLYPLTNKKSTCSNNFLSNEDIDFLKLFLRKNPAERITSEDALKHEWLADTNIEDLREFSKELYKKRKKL
Experiment [8] has as its target Calcium-dependent protein kinase 4 (Plasmodium falciparum (isolate 3D7)) (UniProt Q8IBS5). Kind of experiment: PfCDPK4 kinase inhibitors, biochemical, TCAMS library (AID 1159588; cut-off not given, nearly all actives have IC50 up to about 0.91 µM). Conditions: recombinant PfCDPK4, Kinase-Glo ATP depletion luminescence.

A number with no mark means an inactive call. For some of these results: Results with a measured potency or affinity are listed apart. The source made the active and inactive calls. Unless noted, no rule for the calls is given here.

Sequence of Calcium-dependent protein kinase 4 (Plasmodium falciparum (isolate 3D7)) (Q8IBS5 whole entry, looked up): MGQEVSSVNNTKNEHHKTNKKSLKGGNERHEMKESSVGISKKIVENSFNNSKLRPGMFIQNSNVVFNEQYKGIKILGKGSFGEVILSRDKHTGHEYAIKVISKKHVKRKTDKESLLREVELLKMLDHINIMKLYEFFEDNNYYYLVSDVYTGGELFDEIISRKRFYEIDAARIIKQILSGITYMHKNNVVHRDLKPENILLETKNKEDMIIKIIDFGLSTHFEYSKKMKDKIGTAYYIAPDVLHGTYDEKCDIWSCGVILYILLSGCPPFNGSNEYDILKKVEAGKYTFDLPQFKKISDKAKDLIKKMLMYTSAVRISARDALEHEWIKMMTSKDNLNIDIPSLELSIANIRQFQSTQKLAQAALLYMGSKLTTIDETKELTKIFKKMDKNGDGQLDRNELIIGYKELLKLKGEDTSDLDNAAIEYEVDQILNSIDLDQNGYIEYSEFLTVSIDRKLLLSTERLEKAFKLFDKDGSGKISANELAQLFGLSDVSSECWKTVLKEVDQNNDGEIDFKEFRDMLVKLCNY
Sequence of Plasmodium falciparum protein kinase 6 (PK6, PF3D7_1337100) (Q8IDW1 1-305): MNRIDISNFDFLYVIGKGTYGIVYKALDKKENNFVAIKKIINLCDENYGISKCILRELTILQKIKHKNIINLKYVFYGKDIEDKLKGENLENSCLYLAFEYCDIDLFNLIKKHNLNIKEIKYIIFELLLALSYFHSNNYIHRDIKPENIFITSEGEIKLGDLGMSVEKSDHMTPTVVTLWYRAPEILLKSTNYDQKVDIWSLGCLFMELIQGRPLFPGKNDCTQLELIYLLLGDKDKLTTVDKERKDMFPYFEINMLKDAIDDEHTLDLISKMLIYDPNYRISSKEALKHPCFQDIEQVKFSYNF
Sequence of Calcium-dependent protein kinase 1 (Plasmodium falciparum (isolate 3D7)) (P62344 whole entry, looked up): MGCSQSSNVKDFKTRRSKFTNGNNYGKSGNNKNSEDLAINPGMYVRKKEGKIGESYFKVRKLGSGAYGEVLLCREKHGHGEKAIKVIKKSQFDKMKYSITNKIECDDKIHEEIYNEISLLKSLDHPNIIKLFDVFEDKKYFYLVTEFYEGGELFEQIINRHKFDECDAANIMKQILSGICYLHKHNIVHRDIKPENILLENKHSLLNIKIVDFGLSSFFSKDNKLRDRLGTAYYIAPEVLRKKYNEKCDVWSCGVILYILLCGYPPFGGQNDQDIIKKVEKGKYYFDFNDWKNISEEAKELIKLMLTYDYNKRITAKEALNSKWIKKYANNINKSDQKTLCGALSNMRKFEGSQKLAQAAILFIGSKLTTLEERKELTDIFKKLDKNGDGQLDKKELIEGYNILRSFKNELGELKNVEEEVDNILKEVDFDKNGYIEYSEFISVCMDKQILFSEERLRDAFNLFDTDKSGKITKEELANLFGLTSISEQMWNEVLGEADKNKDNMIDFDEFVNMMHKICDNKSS

A word on the inhibition: it is the change of the read-out against control, counted positive when it falls. On to `Oc1ccc2[nH]c(-c3cccc(F)c3)nc2c1CN1CCCC1`, for which the growth inhibition in experiment [1] was 47%; in experiment [4], 100% (active). The figures for the inhibition in experiment [2] and in experiment [3] were 0% and 5%, respectively. In addition, the result in experiment [5], in experiment [6], in experiment [7] and in experiment [8] was inactive.

For the compound `COc1ccc2nccc([C@@H](O)CN3CCC(NC(=O)Cn4nc(-c5ccc(C(F)(F)F)cc5)ccc4=O)CC3)c2c1`, the growth inhibition in experiment [1] was 90% (active); in experiment [4], 100% (active). Moreover, the inhibition is 12% in experiment [2] and -3% in experiment [3]. The outcome in experiment [5], in experiment [6], in experiment [7] and in experiment [8] was inactive.

On to `CC(C)Oc1cc(-c2ccc(S(C)(=O)=O)cc2)nc(N(Cc2cccc(F)c2F)Cc2cccc(F)c2F)n1`, for which the growth inhibition is 99% (active) in experiment [1] and 101% (active) in experiment [4]. Also, the inhibition in experiment [2] was 10%; in experiment [3] it was 4%. For the same compound, the result in experiment [5], in experiment [6], in experiment [7] and in experiment [8] was inactive.

As for `CN1CCCc2ccc(NC(=O)C=Cc3ccc(-c4ccc(F)cc4F)o3)cc2C1`, the growth inhibition in experiment [1] is 20%; in experiment [4] it was 98% (active). The inhibition was 8% in experiment [2] and -5% in experiment [3]. For the same compound, the result in experiment [5], in experiment [6], in experiment [7] and in experiment [8] was inactive.

For the compound `CCOc1cc(C(=O)NCc2cc(Cl)cc(Cl)c2)ccc1-c1nc2ccc(Cl)cc2[nH]1`, the results for the growth inhibition in experiment [1] and in experiment [4] were 5% and 101% (active), respectively. The inhibition in experiment [2] is 1%; in experiment [3] it was -3%. The outcome in experiment [5], in experiment [6], in experiment [7] and in experiment [8] was inactive.

As to `NC1CCN(c2nc(NCCc3ccc(O)cc3)nc(NCc3ccccc3-c3ccccc3)n2)CC1`, the growth inhibition in experiment [1] was 32%; in experiment [4] it was 99% (active). Further, the inhibition in experiment [2] was 14%; in experiment [3], 4%. Moreover, the outcome in experiment [5], in experiment [6], in experiment [7] and in experiment [8] was inactive.

Consider `COC(=O)c1ccc(OCC(C)NCC(O)c2cccc(C(F)(F)F)c2)cc1` (stereo not given), for which the growth inhibition in experiment [1] was 81% (active); in experiment [4], 94% (active). The inhibition in experiment [2] is 6%; in experiment [3] it was -2%. Also, the result in experiment [5], in experiment [6], in experiment [7] and in experiment [8] was inactive.

Take `CN1CCN(Cc2cccc(-c3ccc4c(Nc5ccc(F)cc5Cl)ccnc4c3)c2)CC1`: the growth inhibition in experiment [1] is 100% (active); in experiment [4], 101% (active). The inhibition is 20% in experiment [2] and -1% in experiment [3]. The outcome in experiment [5], in experiment [6], in experiment [7] and in experiment [8] was inactive.

As to `COc1ccccc1CCNc1nc(C)cc(N[C@@H](Cc2ccccc2)C(=O)NCCCOC(C)C)n1`, the growth inhibition in experiment [1] was 32%; in experiment [4] it was 99% (active). Moreover, the figures for the inhibition in experiment [2] and in experiment [3] were 10% and -1%, respectively. Also, the outcome in experiment [5], in experiment [6], in experiment [7] and in experiment [8] was inactive.

As for `O=C(Nc1ccc(OC2CCN(Cc3ccc(F)cc3)C2)cc1)c1cccs1` (stereo not given), the growth inhibition in experiment [1] was 92% (active); in experiment [4] it was 94% (active). The inhibition in experiment [2] is 2%; in experiment [3], 4%. Moreover, the result in experiment [5], in experiment [6], in experiment [7] and in experiment [8] was inactive.

For the compound `Nc1nc(N)c2c(CCc3ccc4ccccc4c3)cccc2n1`, the growth inhibition is 6% in experiment [1] and 102% (active) in experiment [4]. The inhibition in experiment [2] was 56% (active); in experiment [3], -2%. Besides, the outcome in experiment [5], in experiment [6], in experiment [7] and in experiment [8] was inactive.

Turning to `Fc1cccc(COc2ccc(Nc3ncnc4sc(C#C[C@H]5CC[C@H](CN6CCOCC6)N5)cc34)cc2Cl)c1`, the growth inhibition in experiment [1] was 23%; in experiment [4], 92% (active). Moreover, the values for the inhibition in experiment [2] and in experiment [3] were 16% and -10%, respectively. In addition, the outcome in experiment [5], in experiment [6], in experiment [7] and in experiment [8] was inactive.

On to `COCCNCc1ncsc1-c1ccc2c(Nc3ccc(Oc4ccccc4)cc3)ccnc2c1`, for which the results for the growth inhibition in experiment [1] and in experiment [4] were 93% (active) and 91% (active), respectively. Besides, the figures for the inhibition in experiment [2] and in experiment [3] were 34% and -7%, respectively. For the same compound, the result in experiment [5], in experiment [6], in experiment [7] and in experiment [8] was inactive.

For the compound `CCCc1ccc(NC(=O)c2ccc(CN3CCCN(Cc4ccc(OC)cc4)CC3)cc2)cc1`, the growth inhibition in experiment [1] is -4%; in experiment [4] it was 81% (active). Also, the figures for the inhibition in experiment [2] and in experiment [3] were 47% and 0%, respectively. Besides, the outcome in experiment [5], in experiment [6], in experiment [7] and in experiment [8] was inactive.

Take `Cn1c(Cc2ccccc2)nnc1Sc1ccc(C#N)c([N+](=O)[O-])c1`: the growth inhibition in experiment [1] was 29%; in experiment [4] it was 93% (active). Further, the inhibition in experiment [2] and in experiment [3] was -5% each time. Moreover, the result in experiment [5], in experiment [6], in experiment [7] and in experiment [8] was inactive.

`Nc1nc2ccc(CN(C=O)c3ccc(C(=O)N[C@@H](CCC(=O)O)C(=O)O)cc3)cc2c(=O)[nH]1`: the growth inhibition in experiment [1] is 94% (active); in experiment [4] it was 93% (active). Further, the inhibition was -5% in experiment [2] and 2% in experiment [3]. Further, the result in experiment [5], in experiment [6], in experiment [7] and in experiment [8] was inactive.

`CC(C)(C)c1ccc(CNC(=O)/C=C/c2ccc(CNC3CCNCC3)cc2)cc1`: the growth inhibition in experiment [1] is 21%; in experiment [4], 96% (active). Moreover, the inhibition in experiment [2] is 6%; in experiment [3], 1%. Besides, the outcome in experiment [5], in experiment [6], in experiment [7] and in experiment [8] was inactive.

As for `CN1CCN(CCc2ccc(N=Cc3c(=O)[nH]c4ccc5[nH]cccc5c34)cc2)CC1`, the growth inhibition in experiment [1] was 98% (active); in experiment [4], 102% (active). The figures for the inhibition in experiment [2] and in experiment [3] were 51% (active) and 6%, respectively. In addition, the result in experiment [5], in experiment [6], in experiment [7] and in experiment [8] was inactive.

`Cc1ccc(NC(=O)NC2CCN(c3ccnc4cc(Cl)ccc34)CC2)cc1`: the growth inhibition was 47% in experiment [1] and 101% (active) in experiment [4]. The inhibition in experiment [2] is 4%; in experiment [3], -2%. The result in experiment [5], in experiment [6], in experiment [7] and in experiment [8] was inactive.

`CC1(C)N=C(N)NC(NOCC=Cc2ccccc2)=N1`: the growth inhibition in experiment [1] is 2%; in experiment [4], 98% (active). The results for the inhibition in experiment [2] and in experiment [3] were 35% and -2%, respectively. Also, the outcome in experiment [5], in experiment [6], in experiment [7] and in experiment [8] was inactive.
